# Experimental data published in the supplement of paper PMC6555819.
# Tests used:
# Assay in all cases: PBM binding z-score (relative to random genomic background probes); higher = stronger binding; sequences stand for … in GC…GCGATTGACAGCGTAGAATGAAGG
# [1] = tested on: FXR:RXRa (NR concentration 270 nM, RXRa partner concentration 90 nM)
# Method in brief: (§1)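 Binding z-scores take random background probes as their reference. They come from custom Agilent 4×180K protein-binding microarrays incubated 1 h with ligand-free nuclear receptor dimers, with antibodies against each partner (one per run) detecting binding. Scanned fluorescence was regression-normalized.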
# [2] = tested on: LXRa:RXRa (NR concentration 270 nM, RXRa partner concentration 90 nM)
# Method in brief: as §1
# [3] = tested on: LXRa homodimer (NR concentration 270 nM)
# Method in brief: as §1
# [4] = tested on: LXRb:RXRa (NR concentration 270 nM, RXRa partner concentration 90 nM)
# Method in brief: as §1
# [5] = tested on: LXRb homodimer (NR concentration 270 nM)
# Method in brief: as §1
# [6] = tested on: PPARa:RXRa (NR concentration 270 nM, RXRa partner concentration 90 nM)
# Method in brief: as §1
# [7] = tested on: PPARg:RXRa (NR concentration 180 nM, RXRa partner concentration 90 nM)
# Method in brief: as §1
# [8] = tested on: PPARg:RXRa 270nM:90nM, anti-RXR (NR concentration 270 nM, RXRa partner concentration 90 nM)
# Method in brief: as §1
# [9] = tested on: PPARg:RXRa 30nM:10nM, anti-RXR (NR concentration 30 nM, RXRa partner concentration 10 nM)
# Method in brief: as §1
# [10] = tested on: PPARg:RXRa 90nM:30nM, anti-RXR (NR concentration 90 nM, RXRa partner concentration 30 nM)
# Method in brief: as §1
# [11] = tested on: PPARg:RXRa DBDmut IVT, anti-RXR (DBD mutation: RXRa K156A/R161A, NR concentration 270 nM, RXRa partner concentration 90 nM)
# Method in brief: as §1
# [12] = tested on: PPARg:RXRa IVT, anti-PPARg (NR concentration 270 nM, RXRa partner concentration 90 nM)
# Method in brief: as §1
# [13] = tested on: PPARg DBDmut:RXRa IVT, anti-PPARg (DBD mutation: PPARg1 K132A/R137A, NR concentration 270 nM, RXRa partner concentration 90 nM)
# Method in brief: as §1
# [14] = tested on: PPARg DBDmut IVT, anti-PPARg (DBD mutation: PPARg1 K132A/R137A, NR concentration 270 nM)
# Method in brief: as §1
# [15] = tested on: PPARg homodimer (NR concentration 180 nM)
# Method in brief: as §1
# [16] = tested on: PXR:RXRa (NR concentration 270 nM, RXRa partner concentration 90 nM)
# Method in brief: as §1
# [17] = tested on: PXR homodimer (NR concentration 270 nM)
# Method in brief: as §1
# [18] = tested on: RARa:RXR (NR concentration 270 nM, RXRa partner concentration 90 nM)
# Method in brief: as §1
# [19] = tested on: RARa homodimer (NR concentration 270 nM)
# Method in brief: as §1
# [20] = tested on: RARb:RXRa (NR concentration 270 nM, RXRa partner concentration 90 nM)
# Method in brief: as §1
Sequence,PBM binding z-score [1],PBM binding z-score [2],PBM binding z-score [3],PBM binding z-score [4],PBM binding z-score [5],PBM binding z-score [6],PBM binding z-score [7],PBM binding z-score [8],PBM binding z-score [9],PBM binding z-score [10],PBM binding z-score [11],PBM binding z-score [12],PBM binding z-score [13],PBM binding z-score [14],PBM binding z-score [15],PBM binding z-score [16],PBM binding z-score [17],PBM binding z-score [18],PBM binding z-score [19],PBM binding z-score [20]
ATACCAAGGTGATCGTGGGGTCGTTGATACTAAC,1.56,1.27,0.187,2.56,0.143,2.42,0.805,0.876,0.0671,0.468,0.765,1.54,0.837,0.583,1.5,3.05,1.11,2.65,0.577,1.33
TCTTGTAGATCAGCAGGTTAAGGAAGCTGGCCAA,0.249,0.362,-0.204,0.224,-0.678,0.814,-0.515,1.47,2.53,2.02,1.63,0.577,-1.02,-0.0477,-0.0347,0.121,-0.363,0.277,-0.25,0.316
CGAACTAGGTCAGAACATGACAGTGAAGGATGAT,0.703,0.762,-0.0558,0.426,-0.161,3.07,5.35,4.49,2.05,3.4,6.77,7.31,2.34,1.77,1.17,0.243,-0.286,0.937,0.0136,2.58
CGAACTCGGTCAAGGACAGTGAATCTCCGCACGC,0.923,0.427,-0.214,-0.232,-0.75,0.927,0.826,0.618,-0.54,-0.129,3.2,2.25,-0.0732,-0.272,-0.336,0.0143,-0.196,0.378,-0.323,2.62
TCAGACAGGTGAAGGTACCTCAGGTACGCAGTCG,0.559,0.611,-0.182,0.0572,-0.29,1.13,0.642,1.8,3.41,2.54,1.89,0.885,0.0512,-0.186,0.265,0.248,-0.155,0.888,-0.298,0.914
ATCGAAAGGTCGAGGTGATTATAGAGAAAGGGAA,4.57,3.62,0.192,2.64,0.41,4.56,3.24,3.59,1.31,2.75,0.469,2.16,1.08,1.21,1.85,2.51,0.0251,3,0.473,4.2
CCTAGTTGGTCAGGAGGTCACACGCCGGATATGA,3.62,3.32,1.92,3.15,0.554,4.05,3.59,3.92,1.69,2.84,1.84,3.74,0.471,-0.188,3.2,4.12,1.31,4.32,1.9,3.71
ACTATTAGTTGACTTAGGGCAAGCGATACGACGC,0.286,0.302,0.111,0.0469,0.509,0.124,0.824,0.206,0.267,0.144,0.209,0.768,0.636,1.04,0.596,0.255,0.294,0.775,0.794,0.892
TCTTGTAGATCAACAGGTGGTTAAGAAAGATCGA,-0.0557,0.0664,-0.0924,-0.247,-0.293,0.436,-0.255,1.22,2.58,1.8,1.73,0.582,0.605,0.677,0.713,-0.0683,0.00391,0.0313,0.688,-0.0604
AGAATGAGGTTATTAATATCAGGGAATTGCGGTC,1.19,1.32,0.394,1.3,-0.0827,2.47,1.54,1.67,0.598,1.35,2.96,2.52,1.52,0.456,0.953,1.27,0.447,1.32,0.74,1.18
GGAACGAGGGCAAGTTGATTGCAGAGTTTGATGG,1.16,0.697,-0.325,0.396,-0.755,1.84,0.925,1.03,-0.0716,0.569,3.51,2.76,0.164,-0.675,0.268,0.704,0.465,0.608,-0.397,2.69
CTGAGTAGGTTATGGGGCATTCAGGCAACGGTGA,0.204,0.0795,0.0598,0.763,-0.118,2.8,4.62,5.02,3.08,5.01,4.73,4.47,0.603,-0.059,0.463,0.0232,0.0116,0.559,-0.472,0.942
TAGCCTAGGTCATTGGGCCATTATAGTACGCATC,4.57,3.93,1.08,2.84,0.197,4.22,4.13,3.99,1.45,3.32,3.37,4.19,0.472,0.314,2.65,1.86,-0.263,2.7,-0.217,3.56
CCTCCGAGGACAGAAGGTCAGAGCTGTCCGCTTT,1.46,1.7,0.408,1.37,-0.149,1.89,-0.0299,0.869,-0.46,0.274,-0.16,0.312,-1.35,-1.76,2.39,1.76,0.0922,2.49,1.09,3.23
